In ChEMBL document CHEMBL3433997, “St. Jude Leishmania screening dataset” (2016):

Molecular target: Glucose transporter (Leishmania mexicana) (UniProt O61059)
Assay: ST_JUDE_LEISH: Cytotoxicity at 2uM final concentration against transgenic Leishmania Mexicana promastigotes LmGT2 that are glucose transport deficient and complemented with the L. Mexicana glucose transporter 2. Activity is measured by DNA content using SYBR green in vitro
Type: functional

In order of falling inhibition:
1. CC[C@H]1CN2CCc3cc(OC)c(OC)cc3[C@@H]2C[C@@H]1C[C@H]1NCCc2c1cc(OC)c(OC)c2Br  84.7%
2. O=C(/C=C/c1ccc(Cl)c(Cl)c1)N1CCC(CN2CCC(c3c[nH]c4cc5c(cc34)OCO5)CC2)CC1  3.71%
3. O=C(/C=C/c1cccs1)NC1CCC(CN2CCC(c3c[nH]c4ccccc34)CC2)CC1 (stereo not drawn)  2.51%
